An excerpt weighted towards active compounds, which were near 21% of everything screened.
D3 antag: blocks the human D3 dopamine receptor; 2.5% of 360,000 active; D3R cells, DiscoveRx beta-arrestin luminescence, antagonist mode; active compounds read low; max response, negative = inhibition, %; P35462; in the data active means max response below about -50%; inconclusive means no clear call, values can overlap the other calls
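Cells expressing the human receptor were seeded at 1500 cells/well, incubated overnight at 37 degrees C in 5% CO2, then exposed to library compounds with dopamine controls for 90 minutes at 37 degrees C before luminescent detection.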
DRD3 agonist: D3 dopamine receptor (human) agonism; D3R DiscoveRx beta-arrestin cells, luminescence, 90 min; max activation, %; 0.58% of 410,000 active; AID 652048; in the data active means max activation above about 30%
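Agonist mode: compounds and dopamine controls were applied to plated cells for 90 min at 37 degrees C after an overnight attachment at 1500 cells/well. Luminescent read-out followed 30 - 60 minutes at room temperature with DiscoveRx detection reagent.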
ClpP mod: qHTS Assay for Activators of ClpP. Potency, µM (titrated, usually from 57.5 µM). ATP-dependent Clp protease proteolytic subunit (Bacillus subtilis (strain 168)), P80244. purified B. subtilis ClpP, FRET peptide cleavage, 20 min. 1.9% of 340,000 active; active means well fitted falling curve with a large enough effect; inconclusive means small, poorly fitted or top-dose-only effect; inactive means no such curve, though single readings can be large or run the other way; further: the source files actives as falling curves though it sought activators and does not explain the sign; nearly all actives have a fitted effect of over 65% in size
Target sequence (P80244 whole entry, looked up): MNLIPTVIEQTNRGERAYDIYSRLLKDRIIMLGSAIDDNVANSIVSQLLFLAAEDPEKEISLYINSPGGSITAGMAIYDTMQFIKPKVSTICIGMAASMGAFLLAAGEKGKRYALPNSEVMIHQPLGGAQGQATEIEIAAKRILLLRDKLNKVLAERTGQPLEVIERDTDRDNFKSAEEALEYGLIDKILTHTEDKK
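FRET quenching reversal measured ClpP activation: 10 microg/mL B. subtilis ClpP at pH 8 with the FRET-FV decapeptide, read at 430 nm after 320 nm excitation. The 20-min minus 0-min signal was scaled between DMSO/no-enzyme wells and ADEP (5.8 microM final).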
IL1B secr inh: inhibitors of inflammasome signaling (IL-1 beta secretion); THP-1 LPS/ATP IL-1B secretion, AlphaLISA, 16 h; active compounds read low; activity change, % at 57.5 µM; 4.7% of 360,000 active; AID 743279; in the data active means activity change below about -50%; inconclusive means mostly about -30% to -49%
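THP-1 cells pretreated 1 hr with compounds (up to 57.5 uM final), then stimulated with LPS (250 ng/mL final) plus ATP (1.25 mM final); secreted IL-1B measured by AlphaLISA after 16 hr, decreased signal indicating inhibition.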
TDP1 cell CPT: DT40-hTDP1 cell growth loss with CPT. chicken DT40 Tdp1-/-;hTDP1 cells + 20 nM CPT, ATP luminescence, 48 h. Potency, µM (highest dose often 46.2 µM), actives largely listed as inhibitors. 12% of 420,000 active; further: nearly all actives have a fitted effect of over 55% in size
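Chicken DT40 Tdp1-/- cells complemented with human TDP1, 400 cells/well, exposed to compounds plus 20 nM camptothecin for at least 48 h at 37 C; viability read as ATP content by CellTiter-Glo luminescence.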
TDP1 cell noCPT: qHTS for Inhibitors of human tyrosyl-DNA phosphodiesterase 1 (TDP1): qHTS in cells in absence of CPT | DT40 Tdp1-/- hTDP1 cells, no CPT, ATP luminescence, 48 h | Potency, µM (top dose mostly 46.2 µM), hits mostly inhibitors | 15% of 420,000 active | AID 686978, 2013; further: nearly all actives have a fitted effect of over 55% in size
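Luminescent ATP content (CellTiter-Glo) served as the growth readout. Knockout chicken DT40 cells expressing human TDP1 were exposed to compounds without camptothecin for a minimum 48 hr at 37 °C.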
A number is an active result. Unless noted, the call rests on the fitted dose curve; in most records, active means well fitted inhibition curve with a large enough effect; inconclusive means small, poorly fitted or top-dose-only effect; inactive means flat fitted curve, though single readings scatter.

Results for O=C(Nc1cc(S(=O)(=O)N2CCOCC2)ccc1Cl)c1cc([N+](=O)[O-])ccc1Cl ?
D3 antag: inconclusive; DRD3 agonist: inactive; IL1B secr inh: -97; TDP1 cell CPT: inconclusive; TDP1 cell noCPT: 15µM

Results for CC(NC(=O)C12CC3(C)CC(C)(CC(C)(C3)C1)C2)C(=O)O (stereo unspecified) ?
D3 antag: inactive; DRD3 agonist: inactive; IL1B secr inh: inactive; TDP1 cell CPT: inactive; TDP1 cell noCPT: inactive

How did CCC(c1nc2ccccc2[nH]1)n1c(-c2cccnc2)nc2ccccc21 (stereo unspecified) do in these assays?
D3 antag: inactive; DRD3 agonist: inactive; ClpP mod: inactive; IL1B secr inh: inactive; TDP1 cell CPT: inactive; TDP1 cell noCPT: inactive

Results for Cc1nn(-c2ccccc2)c(Cl)c1C(=O)N(C)CC(=O)Nc1cccc(F)c1 ?
D3 antag: inactive; DRD3 agonist: inactive; IL1B secr inh: inactive; TDP1 cell CPT: inconclusive; TDP1 cell noCPT: inconclusive

What do the screens show for `O=C(c1ccoc1)N1CCC2(CC1)Oc1ccc(F)cc1C(=O)C21CC(c2ccc(Cl)cc2)=NO1` (stereo unspecified)?
D3 antag: inactive; DRD3 agonist: inactive; ClpP mod: inactive; IL1B secr inh: -56; TDP1 cell CPT: inconclusive; TDP1 cell noCPT: inconclusive

Results for O=C(Cc1ccccc1)N/N=C/c1cc2c(cc1Cl)OCO2 ?
D3 antag: inactive; DRD3 agonist: inactive; ClpP mod: inconclusive; IL1B secr inh: inactive; TDP1 cell CPT: inconclusive; TDP1 cell noCPT: 29.1µM

What do the screens show for `c1ccc(-c2nnc(-c3ccco3)n2-c2ccccc2)cc1`?
D3 antag: inactive; DRD3 agonist: inactive; ClpP mod: 22µM; IL1B secr inh: inactive; TDP1 cell CPT: inactive; TDP1 cell noCPT: inactive

What do the screens show for `COc1cc(/C(C)=C/c2ccccc2)c2c(c1)oc1ccccc12`?
ClpP mod: inactive; TDP1 cell CPT: inconclusive; TDP1 cell noCPT: 14µM

Results for COCCN1Cc2cccc(C(=O)NC(C)CCc3ccco3)c2C1=O (stereo unspecified) ?
D3 antag: inactive; DRD3 agonist: inactive; IL1B secr inh: inactive; TDP1 cell CPT: inactive; TDP1 cell noCPT: inactive

Results for Cc1nc2ccccn2c1-c1csc(Nc2ccc(C(=O)O)cc2)n1 ?
D3 antag: inactive; DRD3 agonist: inactive; ClpP mod: inactive; IL1B secr inh: inactive; TDP1 cell CPT: 2.91µM; TDP1 cell noCPT: 3.66µM

What do the screens show for `Cc1ccc(CN2CCCn3nc(C(=O)NCCC(C)C)cc3C2=O)cc1`?
DRD3 agonist: inactive; ClpP mod: inactive; TDP1 cell CPT: inactive; TDP1 cell noCPT: inactive

Results for Cc1[nH]c2c(C)cccc2c1CCNC(=O)c1cc2ccccc2oc1=O ?
DRD3 agonist: inactive; ClpP mod: inactive

Results for CCCOc1ccc(CN2C(=O)C(=O)c3cccc(C)c32)cc1 ?
DRD3 agonist: inactive; ClpP mod: inactive; TDP1 cell CPT: 1.3µM; TDP1 cell noCPT: 1.8µM

What do the screens show for `COc1ccc(C(CC(=O)Nc2ccc(C)cn2)N2Cc3ccccc3C2=O)cc1OC` (stereo unspecified)?
DRD3 agonist: inactive; ClpP mod: inactive; TDP1 cell CPT: inactive; TDP1 cell noCPT: inconclusive

What do the screens show for `Cc1ccc(CNC(=O)CN(c2ccc(Cl)cc2)S(C)(=O)=O)cc1`?
D3 antag: inactive; DRD3 agonist: inactive; ClpP mod: inactive; IL1B secr inh: inactive; TDP1 cell CPT: inactive; TDP1 cell noCPT: inactive

What do the screens show for `CCOC(=O)c1sc(NC(=O)CCc2ccccc2)nc1C`?
D3 antag: inactive; DRD3 agonist: inactive; ClpP mod: inactive; IL1B secr inh: inactive; TDP1 cell CPT: 1.8µM; TDP1 cell noCPT: 1.2µM

How did S=C(NCc1ccc(Cl)cc1)Nc1ccncc1 do in these assays?
D3 antag: inactive; DRD3 agonist: inactive; ClpP mod: inactive; IL1B secr inh: inactive; TDP1 cell CPT: 8.2µM; TDP1 cell noCPT: inconclusive
